From PubChem BioAssay AID504462 (Sanford-Burnham Center for Chemical Genomics, 2011) come the findings set out here.

In all, about 340,000 compounds went through this assay and about 1,700 (0.5%) were called active. For the sample, actives were picked, then their nearest neighbours and some compounds at random. A number with no mark means an inactive call. Rule as the data show it: active = inhibition above about 40%; inactive = the rest.

The inhibition is the change of the read-out against control, counted positive when it falls.

The target in this assay is Cysteine protease ATG4B (Homo sapiens) (UniProt Q9Y4P1). As to the kind of experiment: ATG4B protease inhibitors, primary screen, biochemical, fluorescence, uHTS (AID 504462). Particulars: ATG4B cleavage of LC3-PLA2, NBD-HPC fluorescence, 1 h; at 8.33 µM; active compounds read high.
Sequence of Cysteine protease ATG4B (Homo sapiens) (Q9Y4P1 whole entry, looked up): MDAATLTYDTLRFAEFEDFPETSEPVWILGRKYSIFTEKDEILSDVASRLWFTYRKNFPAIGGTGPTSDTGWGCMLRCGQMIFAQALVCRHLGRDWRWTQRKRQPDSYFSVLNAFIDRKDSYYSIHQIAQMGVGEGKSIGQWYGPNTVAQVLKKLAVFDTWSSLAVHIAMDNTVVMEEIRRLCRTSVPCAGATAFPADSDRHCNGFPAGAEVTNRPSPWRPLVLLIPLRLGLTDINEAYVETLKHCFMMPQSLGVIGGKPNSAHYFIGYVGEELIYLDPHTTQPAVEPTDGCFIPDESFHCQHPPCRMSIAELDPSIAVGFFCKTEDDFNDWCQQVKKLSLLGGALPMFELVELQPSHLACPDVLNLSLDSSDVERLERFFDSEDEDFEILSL
As to `CC(Cc1ccccc1)NCCC(c1ccccc1)c1ccccc1` (stereo not given), the inhibition is -1.23%.
Regarding `CCN1CCN(C(=O)Cc2coc3cc(C)cc(C)c23)CC1`, the inhibition was -5.73%.
In the case of `Cc1cc(OCc2cc(C(=O)O)oc2C)c2c3c(c(=O)oc2c1)CCCC3` it was 48.7% (active); in that of `COC(=O)COc1cc(C)cc2oc(=O)c3c(c12)CCCC3`, -8.24%.
With `CCOC(=O)C1(CCc2ccccc2)CCN(Cc2ccco2)CC1`, the inhibition is -6.2%.
